SMARCA2 act = activators of SMARCA2 function; MG213 cells, MMTV-luciferase reporter, dexamethasone, overnight; activation, % at 9.1 µM; hit rate 1% among 370,000; AID 652017; in the data active means activation above about 7.8%
Exocytosis inh = lytic granule exocytosis inhibition; TALL-104 LAMP-1 surface exposure, flow cytometry; cells stimulated with thapsigargin and PMA; inhibition, % at 10 µM; hit rate 0.66% among 360,000; AID 651702;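 active means inhibition above about 55%, limit read from the data; inconclusive means no clear call, values can overlap the other calls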
ALR H2O2 inh = blocks human ALR sulfhydryl oxidase activity; hit rate 3.8% among 290,000; inhibition, % (concentration not given with the values); purified ALR, DTT oxidation, H2O2 HRP-luminol luminescence; P55789;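 active means mean replicate inhibition above about 79%, with every replicate also reaching it, limit read from the data; inconclusive means only one of the two criteria met; inactive means mean below limit and not every replicate reaching it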
Target sequence (P55789 whole entry, looked up): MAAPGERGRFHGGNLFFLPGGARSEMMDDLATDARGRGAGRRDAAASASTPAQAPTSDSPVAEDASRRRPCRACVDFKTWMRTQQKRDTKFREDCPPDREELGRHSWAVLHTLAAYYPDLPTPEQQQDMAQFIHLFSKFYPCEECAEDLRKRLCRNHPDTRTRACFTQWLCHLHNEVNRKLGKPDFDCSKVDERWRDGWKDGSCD
PfM18AAP inh = PfM18AAP enzyme inhibition. recombinant PfM18AAP, H-Glu-NHMec fluorogenic cleavage. inhibition, % at 7.35 µM. hit rate 1.2% among 290,000;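 active means inhibition above the campaign mean inhibition over all tested compounds plus 3 SD, cut at about 28% in these data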
JMJD2C inh = inhibitors of human GASC-1 (JMJD2C) demethylase; Q9H3R0; GST-JMJD2C(1-420) H3K9me3 demethylation, DELFIA europium; inhibition, % at 2.35 µM; hit rate 0.069% among 330,000;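 active means more than half of a compound's replicate wells show inhibition beyond 50%, single wells judged on their own value; inconclusive means some, but no more than half, of replicates pass 50% inhibition; inactive means no replicate passes 50% inhibition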;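 further: signal counts dimethyl H3K9 product captured on neutravidin plate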
MIN6 prolif = induces beta-cell replication in MIN6 cells; proliferation, % at 10 µM; MIN6 cells proliferation, ATPlite luminescence, 48 h; cells starved in 0.2% serum; 100% = growth in 10% serum; hit rate 0.29% among 330,000; AID 2380;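 active means compounds whose signal lies at least 3.5 SD above the mean of all wells on their plate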
Of the large screens only hits and unclear results are named; the others gave an inactive call. Most compounds without a hit are left out; they make up all but 5.4% or so of the library.

CN(C)C(=O)c1cccc(-c2cnc3c(NC=O)cc(-c4ccc(N(C)C)cc4)cn23)c1	none (no result: ALR H2O2 inh, PfM18AAP inh, JMJD2C inh, MIN6 prolif)
CCCCNC(=O)C(NC(=O)c1cccs1)C(=O)c1ccccc1 (configuration not stated)	none (no result: ALR H2O2 inh, PfM18AAP inh, JMJD2C inh, MIN6 prolif)
C=CCN=C1NC(c2cccc(Cl)c2)C(C(=O)OC)=C(C)N1Cc1cccc(C(F)(F)F)c1 (configuration not stated)	none (no result: Exocytosis inh, ALR H2O2 inh, PfM18AAP inh, JMJD2C inh, MIN6 prolif)
O=C(/C=C/Nc1ccccc1Oc1ccccc1)c1ccco1	SMARCA2 act 7.9
CCCCCCCCNC(=O)C1CSCCS(=O)(=O)N1Cc1ccc(F)cc1 (configuration not stated)	none (no result: Exocytosis inh, ALR H2O2 inh, PfM18AAP inh, JMJD2C inh, MIN6 prolif)
O=C(CSc1nc(NS(=O)(=O)c2ccccc2)cc(=O)[nH]1)Nc1ccc(F)cc1	ALR H2O2 inh 98.4
CC(C(=O)NC1C=CS(=O)(=O)C1)N1C(=O)/C(=C\c2ccccc2)SC1=S (configuration not stated)	ALR H2O2 inh 99
Cc1ccc(C2C(C#N)=C(N)SC(N)=C2C#N)cc1	PfM18AAP inh 42 (no result: ALR H2O2 inh, JMJD2C inh, MIN6 prolif)
COc1ccc(CCNC(=O)COC(=O)CCC(=O)c2ccc(F)cc2)cc1	ALR H2O2 inh 85
CCOC(=O)N1CCN(c2ncnc3c2[nH]c2ccc(OC)cc23)CC1	none
CCOC(=O)c1cc(-c2ccc(/C=C3/C(=O)NC(=O)C(C#N)=C3C)o2)ccc1Cl	none
O=C1NC(=O)C2(CCOc3ccc(F)cc32)N1 (configuration not stated)	none (no result: Exocytosis inh, ALR H2O2 inh, PfM18AAP inh, JMJD2C inh, MIN6 prolif)
CCCS(=O)(=O)N1CCN=C1SCc1ccc(F)cc1	ALR H2O2 inh 92
COc1ccc(NC(=O)CSc2nc(O)cc(=O)n2-c2ccccc2)cc1	ALR H2O2 inh 99
CC(C)c1ccc(NC(=O)CSc2nnc(-c3ccco3)n2C)cc1	none (no result: Exocytosis inh, ALR H2O2 inh, PfM18AAP inh, JMJD2C inh, MIN6 prolif)
Cc1ccccc1CC1(CO)CCCN(C(=O)c2cccc(Cl)c2)C1 (configuration not stated)	none
CNC(=O)C1Cc2ccccc2CN1S(=O)(=O)c1ccc(OC)c(OC)c1 (configuration not stated)	none
Cc1ccc2ccccc2c1C(O)c1ncc(-c2ccccc2)[nH]1 (configuration not stated)	none (no result: ALR H2O2 inh, PfM18AAP inh, JMJD2C inh, MIN6 prolif)
O=c1c2ccccc2n(Cc2ccco2)n1[C@@H](Cc1ccccc1)Cn1cc(C2CCCC2)nn1	none (no result: Exocytosis inh, ALR H2O2 inh, PfM18AAP inh, JMJD2C inh, MIN6 prolif)
O=C(CN1C(=O)/C(=C/c2ccco2)SC1=S)Nc1ccc(C(=O)O)c(O)c1	PfM18AAP inh 47
COC(=O)[C@@]12CCCCC3=C1N(CCC3)C(=O)[C@H]2CC(=O)N1CCOCC1	none (no result: Exocytosis inh, ALR H2O2 inh, PfM18AAP inh, JMJD2C inh, MIN6 prolif)
Cc1ccccc1Nc1c(-c2ccc(N3CCOCC3)cc2)nc2ncccn12	ALR H2O2 inh 98.2
COc1cc(/C(C)=N/Nc2ccc(C(=O)O)cc2)cc(OC)c1OC	none (no result: ALR H2O2 inh)
CC(=O)Nc1ccc(-c2csc(NNC(=O)c3ccc(C)cc3)n2)cc1	none
Nn1c(SCC(=O)Nc2ccc3c(c2)OCO3)nncc1=O	ALR H2O2 inh 98
COc1ccc(C(=O)COC(=O)CCc2ccccc2)cc1	PfM18AAP inh 30
COc1ccccc1CCC(=O)Oc1ccccc1C#N	ALR H2O2 inh 85
COc1ccccc1CNC(=O)CSc1ccc(Br)cc1	none (no result: ALR H2O2 inh)
Cc1ccc(O)c(NC(=O)CCCC(=O)O)c1	ALR H2O2 inh 82
CCOC(=O)c1ccc(NC(=O)c2ccccc2[N+](=O)[O-])cc1	none
CN(C)c1ccc(CNC(=O)c2ccc(CNc3c(N4CCCCC4)c(=O)c3=O)cc2)cc1	ALR H2O2 inh 98
Cc1cc2c(cc1C)-c1c(ssc1=Nc1ccc(S(N)(=O)=O)cc1)C(C)(C)N2	Exocytosis inh 67
CC1(C)CC(=O)C=C(c2ccccc2-c2cccc(C(N)=O)c2)C1=O	none (no result: Exocytosis inh, ALR H2O2 inh, PfM18AAP inh, JMJD2C inh, MIN6 prolif)
C[C@H]1CNC(=O)c2c(C(=O)N3CCN(c4ccccc4)CC3)ncn21	none (no result: Exocytosis inh, ALR H2O2 inh, PfM18AAP inh, JMJD2C inh, MIN6 prolif)
ClCc1cc2ccccc2nc1Cl	none
CNC(=S)N(CCc1c(C)[nH]c2ccc(Cl)cc12)Cc1cccnc1	ALR H2O2 inh 97.0
C[N+]1=C(N)N[C@@]2(C=C3CCCCC3n3c(=O)n(-c4ccccc4)c(=O)n32)C1 (some centres not stated)	none (no result: Exocytosis inh, ALR H2O2 inh, PfM18AAP inh, JMJD2C inh, MIN6 prolif)
Oc1ccc(-c2cnns2)c(O)c1	ALR H2O2 inh 99, PfM18AAP inh 99
CCN(CCNC(=O)CN1CCN(Cc2ccc(Cl)cc2)C1=O)c1ccccc1	ALR H2O2 inh 98.3
Cc1ccc(Cl)cc1-c1cc(C(=O)N2CCc3ccccc3C2)[nH]n1	none (no result: ALR H2O2 inh, PfM18AAP inh, JMJD2C inh, MIN6 prolif)
CN(Cc1ccco1)C(=O)C(Cc1ccccc1)NS(=O)(=O)c1ccc2c(c1)CCC(=O)N2 (configuration not stated)	ALR H2O2 inh 78.3
COc1ccccc1NC(=O)C(C)Nc1ccc(C)c(Cl)c1 (configuration not stated)	none (no result: ALR H2O2 inh, JMJD2C inh)

Screens from PubChem BioAssay.
